Hits are enriched below; roughly 5.3% of the tested compounds scored in any of these assays.
M18AAP inhibitor: PfM18AAP inhibitors, malaria aminopeptidase, primary screen, biochemical, QFRET, recombinant enzyme; actives 1.2% (n = 290,000); AID 1822, 2009; M18 aspartyl aminopeptidase (Plasmodium falciparum 3D7); inhibition, % at 7.35 µM; H-Glu-NHMec fluorogenic cleavage;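 active = inhibition above the campaign mean inhibition over all tested compounds plus 3 SD, cut at about 28% in these data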
ALR H2O2 inh: inhibitors of human ALR sulfhydryl oxidase, primary screen, biochemical, H2O2 detection, HRP-luminol luminescence, single point; actives 3.8% (n = 290,000); inhibition, % (no concentration beside the values); purified ALR, DTT oxidation; FAD-linked sulfhydryl oxidase ALR (Homo sapiens), P55789;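 active = mean replicate inhibition above about 79%, with every replicate also reaching it, limit read from the data; inconclusive = only one of the two criteria met; inactive = mean below limit and not every replicate reaching it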
Target sequence (P55789 whole entry, looked up): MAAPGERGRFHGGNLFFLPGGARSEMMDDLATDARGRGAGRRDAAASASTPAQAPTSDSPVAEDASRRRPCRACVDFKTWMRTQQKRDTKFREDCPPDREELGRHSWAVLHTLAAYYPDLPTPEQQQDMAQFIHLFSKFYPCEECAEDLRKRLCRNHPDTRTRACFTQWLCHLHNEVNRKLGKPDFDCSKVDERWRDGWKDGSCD
HIF act: HIF pathway transcriptional activators, primary screen, cell-based, U2OS HRE-luciferase, luminescence. U2OS HRE-luciferase reporter; normalized: DMSO 0%, desferrioxamine 100%. activation, % at 7.5 µM (by protocol). actives 0.32% (n = 300,000). AID 1910, 2009;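 active = mean activation of at least 10% of the iron chelator positive control signal, with at least half of replicates also reaching 10%; inconclusive = mean and replicate majority disagree about reaching 10%; inactive = mean and most replicates under 10%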
Mot1-301 SUMO: yeast Mot1-301 growth rescue at high temperature, primary screen, SUMOylation pathway inhibitor project, S. cerevisiae, ATP luminescence, 38.5C | actives 1% (n = 320,000) | growth rescue, % at 18.8 µM | S. cerevisiae Mot1-301 growth rescue; percent above DMSO median, 100 means doubled;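 active = every valid replicate shows activation above 250% relative to neutral control wells; inactive = the rest, any valid replicate at or below 250%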
A number is an active result.

How did Cc1ccc2nc(N3CCN(c4ccccc4)CC3)c(C=O)c(=O)n2c1 do in these assays?
M18AAP inhibitor: inactive; ALR H2O2 inh: inactive; HIF act: inactive; Mot1-301 SUMO: inactive

How did CCC(C)NC(=O)CS(=O)(=O)Cc1nc(-c2cccc(OC)c2)oc1C (configuration not stated) do in these assays?
M18AAP inhibitor: inactive; ALR H2O2 inh: 99.2; HIF act: inactive; Mot1-301 SUMO: inactive

What do the screens show for `Cc1cccc(NC(=O)NNC(=O)c2ccc3ccccc3c2O)c1`?
M18AAP inhibitor: inactive; ALR H2O2 inh: inactive; HIF act: inactive; Mot1-301 SUMO: inactive

How did CC1=C(C#N)C(Nc2ccc(Cl)cn2)(C(F)(F)F)C(=O)N1 (configuration not stated) do in these assays?
M18AAP inhibitor: inactive; ALR H2O2 inh: inactive; HIF act: inactive; Mot1-301 SUMO: inactive

Results for COc1cc(/C=C2/NC(=O)N(Cc3ccccc3F)C2=O)cc(OC)c1O ?
M18AAP inhibitor: inactive; ALR H2O2 inh: 98.9; HIF act: inactive; Mot1-301 SUMO: inactive

How did COc1ccccc1N1CCN(/N=C(\C)c2ccc(O)cc2)CC1 do in these assays?
M18AAP inhibitor: inactive; ALR H2O2 inh: 98.9; HIF act: inactive; Mot1-301 SUMO: inactive

How did O=C(COc1ccccc1)NNc1c2ccccc2nc2ccccc12 do in these assays?
M18AAP inhibitor: inactive; ALR H2O2 inh: 98.1; HIF act: inactive; Mot1-301 SUMO: inactive

How did CN(NC1OC(=O)c2ccccc21)c1ccc(Cl)cc1[N+](=O)[O-] (configuration not stated) do in these assays?
M18AAP inhibitor: inactive; ALR H2O2 inh: inactive; HIF act: inactive; Mot1-301 SUMO: inactive

Results for O=C(COC(=O)C1CC1)Nc1ccc(Cl)cc1Cl ?
ALR H2O2 inh: inactive; Mot1-301 SUMO: inactive

How did COc1ccc([C@@H]2[C@@H]3C(=O)N(C(C)(C)C)C(=O)[C@@H]3[C@]3(Cc4ccc(Cl)cc4)C(=O)N(c4cccc(C)c4)C(=O)N23)cc1 do in these assays?
M18AAP inhibitor: inactive; ALR H2O2 inh: inactive; HIF act: inactive; Mot1-301 SUMO: inactive

Results for Cc1[nH]c2ccccc2c1SCC(=O)NC1CCCCC1 ?
M18AAP inhibitor: inactive; ALR H2O2 inh: 80; HIF act: inactive; Mot1-301 SUMO: inactive

What do the screens show for `Cc1cc(C)nc(Sc2c(C)nn(-c3ccccc3)c2C)n1`?
M18AAP inhibitor: inactive; ALR H2O2 inh: 79.7; HIF act: inactive; Mot1-301 SUMO: inactive

How did CCn1nc(C)c(CNC(=O)C2CCC(=O)N(Cc3ccc(Cl)cc3)C2)c1C (configuration not stated) do in these assays?
M18AAP inhibitor: inactive; ALR H2O2 inh: inactive; HIF act: inactive; Mot1-301 SUMO: inactive

What do the screens show for `Cn1c(CNC(=O)c2ccco2)nnc1SCC(=O)c1ccc(F)cc1`?
M18AAP inhibitor: inactive; ALR H2O2 inh: 86; HIF act: inactive; Mot1-301 SUMO: inactive

Results for O=c1sc(Nc2ccccc2)nc2ccccc12 ?
M18AAP inhibitor: inactive; ALR H2O2 inh: inactive; HIF act: inactive; Mot1-301 SUMO: inactive

What do the screens show for `NC(=O)N/N=C/c1c(O)ccc2oc3c(c12)CCCC3`?
M18AAP inhibitor: inactive; HIF act: inactive; Mot1-301 SUMO: inactive

How did COc1cccc(Sc2nc(-c3ccccc3)ncc2S(C)(=O)=O)c1 do in these assays?
M18AAP inhibitor: inactive; HIF act: inactive; Mot1-301 SUMO: inactive

Results for CC(C)C(=O)Nc1ccc(N2CCCC2)cc1 ?
M18AAP inhibitor: inactive; ALR H2O2 inh: inactive; HIF act: inactive; Mot1-301 SUMO: inactive

What do the screens show for `CC(Sc1nc2ccccc2s1)C(=O)c1c(N)n(C)c(=O)n(C)c1=O` (configuration not stated)?
M18AAP inhibitor: inactive; ALR H2O2 inh: 98.8; HIF act: inactive; Mot1-301 SUMO: inactive

What do the screens show for `Cc1cccc(NC(=O)CSc2nc3ccccc3o2)c1`?
M18AAP inhibitor: inactive; ALR H2O2 inh: inactive; HIF act: inactive; Mot1-301 SUMO: inactive

How did O=C(c1ccccc1)N1CCCc2ccccc21 do in these assays?
M18AAP inhibitor: inactive; ALR H2O2 inh: inactive; HIF act: inactive; Mot1-301 SUMO: inactive

How did CCCOc1ccc(NC(=O)CC2C(=O)N(C)C(=S)N2Cc2cccs2)cc1 (configuration not stated) do in these assays?
M18AAP inhibitor: inactive; ALR H2O2 inh: inactive; HIF act: inactive; Mot1-301 SUMO: inactive

How did NC(=O)CC[C@H](NC(=O)c1ccc(Cl)cc1)C(=O)NNC(=O)COc1cccc(Br)c1 do in these assays?
ALR H2O2 inh: inactive; Mot1-301 SUMO: inactive

High-throughput results deposited in PubChem BioAssay by several laboratories.
